Test results: article PMC7862700, “An all-to-all approach to the identification of sequence-specific readers for epigenetic DNA modifications on cytosine”

Legend:
Test in all cases: DAPPL (digital affinity profiling via proximity ligation, sequencing); 10 mM Tris-HCl pH 7.5, 50 mM NaCl, 1 mM DTT, 4% glycerol, room temperature, 30 min; GST-TFs on glutathione beads, 16-mer random dsDNA library, 0.1% formaldehyde crosslink after washing; high values mean tight binding
FEV = molecular target: T1, FEV (Homo sapiens, UniProt Q99581 1-238); conditions: protein: recombinant; tags: N-terminal GST; dsDNA, one strand shown
T1 sequence: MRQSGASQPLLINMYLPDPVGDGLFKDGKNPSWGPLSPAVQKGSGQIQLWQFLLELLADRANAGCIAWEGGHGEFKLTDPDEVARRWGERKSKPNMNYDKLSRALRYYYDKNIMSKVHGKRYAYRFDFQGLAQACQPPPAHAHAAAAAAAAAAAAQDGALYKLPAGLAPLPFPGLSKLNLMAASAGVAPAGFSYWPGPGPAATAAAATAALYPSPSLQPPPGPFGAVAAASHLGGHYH
Method in brief: (§1)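 In yeast, human transcription factors were expressed with a GST fusion, then pulled down on glutathione beads and given DNA barcodes. Pooled with a tag-only sample, they were exposed to 200 nmole of a 16-mer random double-stranded DNA library (Tris/NaCl/DTT/glycerol buffer, room temperature, 30 min), washed, crosslinked with 0.1% formaldehyde, proximity-ligated using BsaI/T4 ligase for 1 h at 37 °C, PCR-amplified and read on an Illumina NextSeq500. Each hexamer's frequency of reads for a factor, divided by the matching frequency for the tag-only sample, gives the binding signal.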

ETV5 = ETV5 (Homo sapiens, UniProt P41161 1-510); conditions: protein: recombinant; tags: N-terminal GST; dsDNA, one strand shown
Method in brief: as §1

HSF1 = HSF1 (Homo sapiens, UniProt Q00613 1-529); conditions: protein: recombinant; tags: N-terminal GST; chain copies: 3; dsDNA, one strand shown
Method in brief: as §1

SPIC = molecular target: T2, SPIC (Homo sapiens, UniProt Q8N5J4 1-248); conditions: protein: recombinant; tags: N-terminal GST; dsDNA, one strand shown
T2 sequence: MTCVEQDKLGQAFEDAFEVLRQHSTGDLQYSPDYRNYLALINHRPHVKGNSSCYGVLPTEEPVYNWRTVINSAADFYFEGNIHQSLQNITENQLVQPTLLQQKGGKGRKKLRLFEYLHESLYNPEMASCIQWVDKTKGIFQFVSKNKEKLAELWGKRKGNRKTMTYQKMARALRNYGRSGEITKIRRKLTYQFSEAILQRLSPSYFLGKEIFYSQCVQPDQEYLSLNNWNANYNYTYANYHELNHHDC
Method in brief: as §1

ELF4 = ELF4 (Homo sapiens, UniProt Q99607 1-663); conditions: protein: recombinant; tags: N-terminal GST; dsDNA, one strand shown
Method in brief: as §1

ELK4 = molecular target: T3, ELK4 (Homo sapiens, UniProt P28324-2 1-405); conditions: protein: recombinant; tags: N-terminal GST; dsDNA, one strand shown
T3 sequence: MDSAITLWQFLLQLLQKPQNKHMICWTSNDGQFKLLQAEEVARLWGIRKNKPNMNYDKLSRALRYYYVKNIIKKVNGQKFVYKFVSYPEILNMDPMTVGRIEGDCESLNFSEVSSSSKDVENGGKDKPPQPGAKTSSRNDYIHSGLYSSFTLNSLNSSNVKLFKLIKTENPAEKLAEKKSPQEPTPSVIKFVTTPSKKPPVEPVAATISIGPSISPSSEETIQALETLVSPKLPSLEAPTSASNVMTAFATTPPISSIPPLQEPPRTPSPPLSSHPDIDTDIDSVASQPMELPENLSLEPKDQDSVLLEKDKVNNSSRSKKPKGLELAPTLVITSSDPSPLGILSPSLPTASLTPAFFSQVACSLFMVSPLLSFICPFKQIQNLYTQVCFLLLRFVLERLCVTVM
Method in brief: as §1

ETV2 = molecular target: T4, ETV2 (Homo sapiens, UniProt O00321 1-342); conditions: protein: recombinant; tags: N-terminal GST; dsDNA, one strand shown
T4 sequence: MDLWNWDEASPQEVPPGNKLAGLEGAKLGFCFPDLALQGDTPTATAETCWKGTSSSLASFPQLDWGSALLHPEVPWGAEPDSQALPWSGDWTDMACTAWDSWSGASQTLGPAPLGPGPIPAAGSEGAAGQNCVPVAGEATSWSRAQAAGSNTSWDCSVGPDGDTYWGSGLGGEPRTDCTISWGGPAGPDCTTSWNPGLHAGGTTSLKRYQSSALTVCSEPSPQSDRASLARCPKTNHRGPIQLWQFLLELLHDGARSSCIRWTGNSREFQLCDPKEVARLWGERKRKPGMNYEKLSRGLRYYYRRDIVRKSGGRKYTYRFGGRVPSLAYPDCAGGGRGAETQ
Method in brief: as §1

ELF3 = molecular target: T5, ELF3 (Homo sapiens, UniProt P78545 1-371); conditions: protein: recombinant; tags: N-terminal GST; dsDNA, one strand shown
T5 sequence: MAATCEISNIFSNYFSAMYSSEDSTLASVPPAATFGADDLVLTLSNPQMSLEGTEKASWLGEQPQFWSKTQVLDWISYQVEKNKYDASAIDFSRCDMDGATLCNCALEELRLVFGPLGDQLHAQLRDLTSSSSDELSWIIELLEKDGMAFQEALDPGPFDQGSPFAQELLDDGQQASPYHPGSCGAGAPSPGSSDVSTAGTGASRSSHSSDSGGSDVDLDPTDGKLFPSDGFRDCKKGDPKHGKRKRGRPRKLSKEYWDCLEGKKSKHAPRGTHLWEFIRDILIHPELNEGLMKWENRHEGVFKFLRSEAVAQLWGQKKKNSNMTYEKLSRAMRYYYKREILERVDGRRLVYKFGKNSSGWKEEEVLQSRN
Method in brief: as §1

CRX = CRX (Homo sapiens, UniProt O43186 1-299); conditions: protein: recombinant; tags: N-terminal GST; dsDNA, one strand shown
Method in brief: as §1

ETV1 = ETV1 (Homo sapiens, UniProt P50549 1-477); conditions: protein: recombinant; tags: N-terminal GST; dsDNA, one strand shown
Method in brief: as §1

ERF = molecular target: T6, ERF (Homo sapiens, UniProt P50548 1-548); conditions: protein: recombinant; tags: N-terminal GST; dsDNA, one strand shown
T6 sequence: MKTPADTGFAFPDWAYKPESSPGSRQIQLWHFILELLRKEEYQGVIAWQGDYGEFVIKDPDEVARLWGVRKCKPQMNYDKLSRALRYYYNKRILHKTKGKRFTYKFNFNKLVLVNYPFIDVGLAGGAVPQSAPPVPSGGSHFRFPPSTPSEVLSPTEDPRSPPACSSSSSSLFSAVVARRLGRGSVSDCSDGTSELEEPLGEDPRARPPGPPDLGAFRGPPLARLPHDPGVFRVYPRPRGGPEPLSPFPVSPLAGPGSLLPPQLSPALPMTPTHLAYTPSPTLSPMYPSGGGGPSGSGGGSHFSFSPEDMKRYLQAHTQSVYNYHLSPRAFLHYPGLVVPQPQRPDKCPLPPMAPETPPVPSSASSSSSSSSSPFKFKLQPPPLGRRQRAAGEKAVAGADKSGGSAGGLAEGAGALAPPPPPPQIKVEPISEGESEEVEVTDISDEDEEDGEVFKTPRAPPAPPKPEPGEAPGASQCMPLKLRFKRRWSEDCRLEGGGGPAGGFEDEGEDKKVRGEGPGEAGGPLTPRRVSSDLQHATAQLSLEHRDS
Method in brief: as §1

ETV3L = molecular target: T7, ETV3L (Homo sapiens, UniProt Q6ZN32 1-361); conditions: protein: recombinant; tags: N-terminal GST; dsDNA, one strand shown
T7 sequence: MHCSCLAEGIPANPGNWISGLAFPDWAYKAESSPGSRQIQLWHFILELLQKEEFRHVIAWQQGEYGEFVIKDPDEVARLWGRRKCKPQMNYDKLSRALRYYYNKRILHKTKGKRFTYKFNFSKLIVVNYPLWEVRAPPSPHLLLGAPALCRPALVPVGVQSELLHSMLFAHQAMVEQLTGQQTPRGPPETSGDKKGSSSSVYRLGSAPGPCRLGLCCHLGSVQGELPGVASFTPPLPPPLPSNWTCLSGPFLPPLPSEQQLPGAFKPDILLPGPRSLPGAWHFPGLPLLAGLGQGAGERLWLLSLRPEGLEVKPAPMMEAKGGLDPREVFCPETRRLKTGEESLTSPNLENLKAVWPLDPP
Method in brief: as §1

ETS2 = molecular target: T8, ETS2 (Homo sapiens, UniProt P15036 1-469); conditions: protein: recombinant; tags: N-terminal GST; dsDNA, one strand shown
T8 sequence: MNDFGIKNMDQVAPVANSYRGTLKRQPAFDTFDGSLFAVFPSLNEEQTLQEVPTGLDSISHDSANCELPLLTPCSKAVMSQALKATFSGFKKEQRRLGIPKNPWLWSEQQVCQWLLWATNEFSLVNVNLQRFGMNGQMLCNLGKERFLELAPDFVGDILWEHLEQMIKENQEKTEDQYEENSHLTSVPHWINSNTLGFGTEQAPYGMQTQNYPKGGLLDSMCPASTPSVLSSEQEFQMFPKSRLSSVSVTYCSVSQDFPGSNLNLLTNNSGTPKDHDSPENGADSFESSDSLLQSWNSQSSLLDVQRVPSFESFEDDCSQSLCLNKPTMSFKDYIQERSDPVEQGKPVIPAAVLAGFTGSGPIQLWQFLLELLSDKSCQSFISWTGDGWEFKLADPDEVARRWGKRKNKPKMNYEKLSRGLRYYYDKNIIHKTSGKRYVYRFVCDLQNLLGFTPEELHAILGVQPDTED
Method in brief: as §1

SPDEF = molecular target: T9, SPDEF (Homo sapiens, UniProt O95238 1-335); conditions: protein: recombinant; tags: N-terminal GST; dsDNA, one strand shown
T9 sequence: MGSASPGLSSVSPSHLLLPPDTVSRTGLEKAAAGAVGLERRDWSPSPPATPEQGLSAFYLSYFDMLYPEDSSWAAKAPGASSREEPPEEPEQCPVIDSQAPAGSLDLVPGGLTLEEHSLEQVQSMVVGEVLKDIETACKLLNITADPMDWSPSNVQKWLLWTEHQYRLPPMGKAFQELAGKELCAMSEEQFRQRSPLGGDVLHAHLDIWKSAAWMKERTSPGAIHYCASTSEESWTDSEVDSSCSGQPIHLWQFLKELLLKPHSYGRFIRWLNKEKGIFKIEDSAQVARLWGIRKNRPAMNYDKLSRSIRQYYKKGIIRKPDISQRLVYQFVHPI
Method in brief: as §1

ETV7 = molecular target: T10, ETV7 (Homo sapiens, UniProt Q9Y603 1-341); conditions: protein: recombinant; tags: N-terminal GST; dsDNA, one strand shown
T10 sequence: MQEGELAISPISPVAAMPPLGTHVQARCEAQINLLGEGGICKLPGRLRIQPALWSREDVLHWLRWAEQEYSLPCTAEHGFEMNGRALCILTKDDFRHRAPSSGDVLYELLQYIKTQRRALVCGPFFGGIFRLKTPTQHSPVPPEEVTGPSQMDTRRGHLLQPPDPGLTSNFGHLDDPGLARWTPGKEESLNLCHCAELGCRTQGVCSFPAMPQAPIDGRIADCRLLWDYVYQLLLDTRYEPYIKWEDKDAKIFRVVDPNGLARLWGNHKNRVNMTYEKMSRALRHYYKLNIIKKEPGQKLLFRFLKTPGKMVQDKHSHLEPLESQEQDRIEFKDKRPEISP
Method in brief: as §1

ELF5 = molecular target: T11, ELF5 (Homo sapiens, UniProt Q9UKW6-2 1-255); conditions: protein: recombinant; tags: N-terminal GST; dsDNA, one strand shown
T11 sequence: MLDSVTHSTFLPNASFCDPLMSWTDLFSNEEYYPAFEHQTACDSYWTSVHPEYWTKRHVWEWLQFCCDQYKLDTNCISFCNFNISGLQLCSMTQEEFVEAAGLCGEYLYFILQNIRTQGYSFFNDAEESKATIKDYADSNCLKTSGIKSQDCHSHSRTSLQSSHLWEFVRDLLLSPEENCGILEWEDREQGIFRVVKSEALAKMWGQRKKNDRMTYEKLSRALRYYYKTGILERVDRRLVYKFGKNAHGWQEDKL
Method in brief: as §1

ETV3 = molecular target: T12, ETV3 (Homo sapiens, UniProt P41162-2 1-143); conditions: protein: recombinant; tags: N-terminal GST; dsDNA, one strand shown
T12 sequence: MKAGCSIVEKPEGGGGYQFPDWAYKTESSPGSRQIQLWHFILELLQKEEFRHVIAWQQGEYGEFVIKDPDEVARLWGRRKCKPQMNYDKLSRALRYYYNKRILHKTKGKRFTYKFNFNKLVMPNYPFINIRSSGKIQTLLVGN
Method in brief: as §1

ETV6 = ETV6 (Homo sapiens, UniProt P41212 1-452); conditions: protein: recombinant; tags: N-terminal GST; dsDNA, one strand shown
Method in brief: as §1

Chain of CRX (O43186 whole entry): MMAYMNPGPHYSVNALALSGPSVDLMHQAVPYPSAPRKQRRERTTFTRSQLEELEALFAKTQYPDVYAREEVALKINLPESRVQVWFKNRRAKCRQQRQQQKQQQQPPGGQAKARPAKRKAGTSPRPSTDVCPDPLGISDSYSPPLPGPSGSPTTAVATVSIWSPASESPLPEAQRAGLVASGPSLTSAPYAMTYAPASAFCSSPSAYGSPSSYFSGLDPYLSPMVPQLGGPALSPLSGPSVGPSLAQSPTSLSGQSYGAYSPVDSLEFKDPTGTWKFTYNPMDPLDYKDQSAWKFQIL
Chain of ETV1 (P50549 whole entry): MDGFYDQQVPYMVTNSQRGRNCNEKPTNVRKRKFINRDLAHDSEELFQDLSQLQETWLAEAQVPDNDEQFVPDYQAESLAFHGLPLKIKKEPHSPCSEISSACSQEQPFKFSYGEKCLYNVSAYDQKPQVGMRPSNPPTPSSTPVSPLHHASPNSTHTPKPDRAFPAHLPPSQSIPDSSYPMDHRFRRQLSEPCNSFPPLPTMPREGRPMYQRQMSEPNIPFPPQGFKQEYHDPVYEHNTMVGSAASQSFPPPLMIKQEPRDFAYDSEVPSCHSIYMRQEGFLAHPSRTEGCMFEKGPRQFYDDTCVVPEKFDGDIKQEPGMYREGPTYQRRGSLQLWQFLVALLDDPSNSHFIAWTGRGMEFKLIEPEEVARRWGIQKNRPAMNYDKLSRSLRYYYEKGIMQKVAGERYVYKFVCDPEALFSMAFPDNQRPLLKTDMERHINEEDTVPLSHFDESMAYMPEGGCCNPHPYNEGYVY
Chain of ETV6 (P41212 whole entry): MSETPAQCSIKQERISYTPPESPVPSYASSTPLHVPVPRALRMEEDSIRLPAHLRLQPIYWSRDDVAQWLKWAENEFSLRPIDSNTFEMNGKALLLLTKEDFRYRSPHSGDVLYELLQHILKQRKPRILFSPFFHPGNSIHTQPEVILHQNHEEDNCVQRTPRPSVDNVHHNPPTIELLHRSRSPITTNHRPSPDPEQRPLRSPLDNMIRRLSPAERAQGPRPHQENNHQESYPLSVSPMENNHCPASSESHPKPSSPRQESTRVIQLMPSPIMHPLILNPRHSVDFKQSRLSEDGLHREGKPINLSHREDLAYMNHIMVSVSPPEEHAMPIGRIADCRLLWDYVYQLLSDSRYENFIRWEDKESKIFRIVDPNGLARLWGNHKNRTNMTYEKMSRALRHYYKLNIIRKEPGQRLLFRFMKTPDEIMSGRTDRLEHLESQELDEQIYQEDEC
Chain of HSF1 (Q00613 whole entry): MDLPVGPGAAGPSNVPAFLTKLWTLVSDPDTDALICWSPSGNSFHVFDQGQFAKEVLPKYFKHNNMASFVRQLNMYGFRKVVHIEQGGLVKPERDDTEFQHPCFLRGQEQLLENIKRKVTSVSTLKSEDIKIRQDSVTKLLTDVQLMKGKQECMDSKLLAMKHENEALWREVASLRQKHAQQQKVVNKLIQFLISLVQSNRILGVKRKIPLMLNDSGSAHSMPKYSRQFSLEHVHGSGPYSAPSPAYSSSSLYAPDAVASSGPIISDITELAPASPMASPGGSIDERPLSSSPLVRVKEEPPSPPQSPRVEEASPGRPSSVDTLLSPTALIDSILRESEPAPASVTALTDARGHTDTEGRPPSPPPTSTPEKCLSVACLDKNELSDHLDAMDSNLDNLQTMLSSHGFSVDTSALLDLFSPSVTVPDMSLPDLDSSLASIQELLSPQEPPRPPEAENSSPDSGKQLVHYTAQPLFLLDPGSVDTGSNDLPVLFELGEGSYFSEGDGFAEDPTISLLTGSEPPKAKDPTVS
Chain of ETV5 (P41161 whole entry): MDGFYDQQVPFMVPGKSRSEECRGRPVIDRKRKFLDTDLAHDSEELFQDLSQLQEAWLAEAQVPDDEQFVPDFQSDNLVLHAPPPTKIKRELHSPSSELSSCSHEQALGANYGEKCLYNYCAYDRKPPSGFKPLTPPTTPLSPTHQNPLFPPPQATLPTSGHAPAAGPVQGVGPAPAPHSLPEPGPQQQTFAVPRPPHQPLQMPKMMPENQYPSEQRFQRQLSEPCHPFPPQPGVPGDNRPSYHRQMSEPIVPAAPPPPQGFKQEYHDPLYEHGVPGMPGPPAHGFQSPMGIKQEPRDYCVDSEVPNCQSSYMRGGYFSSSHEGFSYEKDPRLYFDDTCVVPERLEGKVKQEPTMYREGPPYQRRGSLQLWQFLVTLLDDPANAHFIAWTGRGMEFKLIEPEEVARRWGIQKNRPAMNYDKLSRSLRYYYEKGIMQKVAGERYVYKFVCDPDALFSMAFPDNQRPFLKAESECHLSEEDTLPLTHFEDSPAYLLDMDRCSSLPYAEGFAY
Chain of ELF4 (Q99607 whole entry): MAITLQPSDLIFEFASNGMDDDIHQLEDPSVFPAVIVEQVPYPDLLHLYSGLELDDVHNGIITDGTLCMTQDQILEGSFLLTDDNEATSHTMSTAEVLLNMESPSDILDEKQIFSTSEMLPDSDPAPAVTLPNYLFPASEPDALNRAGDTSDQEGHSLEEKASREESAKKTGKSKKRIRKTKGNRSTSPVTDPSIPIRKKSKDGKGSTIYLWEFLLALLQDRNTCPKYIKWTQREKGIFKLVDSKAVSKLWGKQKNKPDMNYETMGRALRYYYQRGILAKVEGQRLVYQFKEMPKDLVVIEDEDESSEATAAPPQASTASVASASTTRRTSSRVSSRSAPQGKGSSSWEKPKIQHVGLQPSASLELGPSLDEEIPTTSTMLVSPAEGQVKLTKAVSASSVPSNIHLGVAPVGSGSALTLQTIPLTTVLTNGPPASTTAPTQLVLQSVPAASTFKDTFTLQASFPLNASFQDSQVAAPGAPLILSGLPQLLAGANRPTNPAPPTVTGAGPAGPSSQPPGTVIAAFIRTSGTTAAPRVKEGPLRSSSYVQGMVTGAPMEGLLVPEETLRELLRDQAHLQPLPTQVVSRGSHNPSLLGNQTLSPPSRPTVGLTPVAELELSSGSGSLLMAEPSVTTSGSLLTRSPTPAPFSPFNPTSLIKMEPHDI

Question: Which binding signal (FEV) does the source give for CGTACT here?
Answer: 1.17 fold enrichment (6-mer frequency, TF over GST control)

Question: What about the binding signal (ETV5) of the same sequence?
Answer: 1.22 fold enrichment (6-mer frequency, TF over GST control)

Question: What about the binding signal (HSF1) of the same sequence?
Answer: 1.05 fold enrichment (6-mer frequency, TF over GST control)

Question: What about the binding signal (SPIC) of the same sequence?
Answer: 1.12 fold enrichment (6-mer frequency, TF over GST control)

Question: And the binding signal (ELF4)?
Answer: 1.25 fold enrichment (6-mer frequency, TF over GST control)

Question: And the binding signal (ELK4)?
Answer: 1.22 fold enrichment (6-mer frequency, TF over GST control)

Question: What about the binding signal (ETV2) of the same sequence?
Answer: 1.35 fold enrichment (6-mer frequency, TF over GST control)

Question: What about the binding signal (ELF3) of the same sequence?
Answer: 1.15 fold enrichment (6-mer frequency, TF over GST control)

Question: And the binding signal (CRX)?
Answer: 1.07 fold enrichment (6-mer frequency, TF over GST control)

Question: What about the binding signal (ETV1) of the same sequence?
Answer: 1.34 fold enrichment (6-mer frequency, TF over GST control)

Question: And the binding signal (ERF)?
Answer: 1.27 fold enrichment (6-mer frequency, TF over GST control)

Question: What about the binding signal (ETV3L) of the same sequence?
Answer: 1.1 fold enrichment (6-mer frequency, TF over GST control)

Question: And the binding signal (ETS2)?
Answer: 1.23 fold enrichment (6-mer frequency, TF over GST control)

Question: What about the binding signal (SPDEF) of the same sequence?
Answer: 1.11 fold enrichment (6-mer frequency, TF over GST control)

Question: And the binding signal (ETV7)?
Answer: 1.1 fold enrichment (6-mer frequency, TF over GST control)

Question: And the binding signal (ELF5)?
Answer: 1.2 fold enrichment (6-mer frequency, TF over GST control)

Question: What about the binding signal (ETV3) of the same sequence?
Answer: 1.2 fold enrichment (6-mer frequency, TF over GST control)

Question: What about the binding signal (ETV6) of the same sequence?
Answer: 1.2 fold enrichment (6-mer frequency, TF over GST control)
